Screening results: PubChem BioAssay, NMMLSC
Shown are actives, neighbours in structure and some others; about 2.9% of the full set was active somewhere.
MEKK2wt PB1 HTS: raises or lowers MEK5 binding to wildtype human MEKK2 PB1 domain; 290,000 compounds, 1.1% hits; Q9Y2U5; binding response (% of control), % at 10 µM; AID 1531; bead flow cytometry, Alexa488-MEK5 binding to MEKK2 WT; actives lie on both sides; in the data active means binding response below about 67% or above about 130%
MEKK2mut PB1 HTS: signal of MEK5 binding to mutant human MEKK2 PB1 domain; bead flow cytometry, Alexa488-MEK5 binding to MEKK2 mutant; percent response, % at 10 µM; 290,000 compounds, 0.35% hits; AID 1530; in the data active means percent response above about 24%, passing the limit was not always enough
MEKK3 PB1 HTS: raises or lowers MEK5 binding to the human MEKK3 PB1 domain | bead-based flow cytometry, Alexa488-MEK5 binding to MEKK3; actives lie on both sides; 0 = blocked by unlabeled MEK5, 100 = vehicle | binding response (% of control), % at 10 µM | 290,000 compounds, 1.4% hits | AID 1529;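 active means binding response more than 3 SD above or below the average of its plate-row segment, actives on both sides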;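 further: Alexa488 bead fluorescence after subtracting the streptavidin-only scavenger bead signal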
Target sequence (Q99759 whole entry, looked up, the tested form may be a part): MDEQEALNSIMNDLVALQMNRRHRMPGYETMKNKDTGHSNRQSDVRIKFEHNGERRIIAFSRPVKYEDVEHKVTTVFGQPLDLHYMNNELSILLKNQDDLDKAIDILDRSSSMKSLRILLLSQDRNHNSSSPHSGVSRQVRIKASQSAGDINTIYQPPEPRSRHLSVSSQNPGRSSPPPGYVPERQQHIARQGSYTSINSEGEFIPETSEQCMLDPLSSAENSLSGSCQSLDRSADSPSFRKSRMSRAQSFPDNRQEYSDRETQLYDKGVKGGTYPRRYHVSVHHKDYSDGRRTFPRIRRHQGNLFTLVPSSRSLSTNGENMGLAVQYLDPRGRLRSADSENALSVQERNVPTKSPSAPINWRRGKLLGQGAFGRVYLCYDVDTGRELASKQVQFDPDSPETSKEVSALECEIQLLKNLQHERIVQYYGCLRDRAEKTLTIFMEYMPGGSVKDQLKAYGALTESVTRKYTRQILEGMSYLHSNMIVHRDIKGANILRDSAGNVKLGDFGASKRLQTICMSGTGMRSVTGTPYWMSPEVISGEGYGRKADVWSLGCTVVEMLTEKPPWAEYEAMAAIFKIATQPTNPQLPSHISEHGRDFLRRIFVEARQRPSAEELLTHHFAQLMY
Beta2AR agonist: activates human beta-2 adrenergic receptor causing internalization | AID 504454 | 340,000 compounds, 0.43% hits | Am2.2-beta2AR cells, FAP receptor internalization, flow cytometry | P07550 | response, % (concentration not given with the values);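 active means response above a set limit, near 3 SD of response in nonfluorescent compounds, cut at about 42% in these data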
GRK2 aptamer HTS: inhibitors of human GRK2 displacing RNA aptamer | P25098 | bead flow cytometry, FAM-aptamer displacement from GRK2 | inhibition of aptamer binding, % at 10 µM | 330,000 compounds, 0.59% hits;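 active means inhibition of aptamer binding above 40%, roughly 3 SD of noise, on plates passing a quality check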;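 further: median bead fluorescence of bound FAM aptamer so fluorescent compounds give negative values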
Beta2AR ag CP1: human beta-2 adrenergic receptor agonism, cherry pick | AID 540358 | shares compounds with Beta2AR agonist | percent response (surface receptor), % at 10 µM | 1,100 compounds, 25% hits | Am2.2-beta2AR cells, FAP surface receptor, flow cytometry; stronger effect = lower value;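 active means surface receptor percent response at or below 58%, roughly 3 SD from nonfluorescent compounds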
B2AR FAP counter: flagged in Am2.2 fluorescence counterscreen for beta-2AR agonists | shares compounds with Beta2AR agonist | Am2.2 cells, FAP fluorogen flow cytometry; stronger effect = lower value | calls only at 10 µM | 1,100 tested, under 10 active;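 active means percent response below a set limit in fluorescence channel 1 and below 50% in channel 8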
Hits are given with their value; 0 = inactive; ? = inconclusive; - = no result shown.

SMILES	MEKK2wt PB1 HTS	MEKK2mut PB1 HTS	MEKK3 PB1 HTS	Beta2AR agonist	GRK2 aptamer HTS	Beta2AR ag CP1	B2AR FAP counter
S=C(NCCN1CCOCC1)Nc1cccc(Cl)c1	0	0	0	0	0	-	-
Fc1cc2[nH]c(=S)[nH]c2c(Br)c1N1CCSCC1	0	0	0	0	0	-	-
CCOC(=O)c1ccc(N2C(=O)c3n[nH]c(-c4ccco4)c3C2c2cccc([N+](=O)[O-])c2)cc1 (configuration not stated)	0	0	0	85.4	0	23.3	0
COC(=O)c1ccc(COc2cc(O)c3c(c2)OC(C)(C)CC3=O)cc1	0	0	0	45.5	0	0	0
NNC(=O)CC(=O)NC1(Cc2ccc(O)cc2)CCCCC1	0	0	0	0	0	-	-
CCn1nnc(NC(=S)NC(=O)c2ccc(-c3cccc(Cl)c3)o2)n1	0	0	0	0	0	0	0
O=C(NNC(=O)c1cccc(C(F)(F)F)c1)c1ccc(-n2cnnn2)cc1	-	-	-	0	0	-	-
COc1ccc(C(=O)NCCn2ccc3ccccc32)cc1OC	0	0	0	45.1	0	0	0
O=C(CCCCC(=O)NNC(=O)COc1ccccc1)NNC(=O)COc1ccccc1	0	0	0	0	0	-	-
NC(=O)c1ccc(SCC(=O)OCC(=O)N2CCN(C(=O)c3ccco3)CC2)c([N+](=O)[O-])c1	-	-	-	0	0	-	-
COC(=O)c1ccc(NC(=O)COc2ccc(S(=O)(=O)N3CCCCC3)cc2)cc1	0	0	0	87.0	0	9.0	0
CN(C)CCNC(=O)C(=O)NCC1CCCN1S(=O)(=O)c1cccs1 (configuration not stated)	-	-	-	0	0	-	-
CC(=O)NCc1ccc(S(=O)(=O)N/N=C/c2ccccc2)cc1	0	0	0	0	0	-	-
Cc1ccc(CNC(=O)C2CCCN(S(=O)(=O)c3cccnc3)C2)cc1 (configuration not stated)	0	0	0	0	0	-	-
CCOC(=O)c1nnn(CC(=O)Nc2cccc(Cl)c2C)c1C(=O)OCC	0	0	0	70.2	0	0	0
N#CC(C(=S)Nc1ccccc1)c1nc2ccccc2[nH]1 (configuration not stated)	0	0	0	0	0	0	0
Cc1ccc(S(=O)(=O)N(C)c2ccc(OC(=O)c3cccs3)cc2)cc1C	-	-	-	0	0	-	-
Cc1cnc([N+](=O)[O-])n1CCOC(=O)NC(=O)c1ccccc1Cl	?	0	?	0	0	-	-
Cc1cc([N+](=O)[O-])cc2c1NC(=O)C2(O)N1CCCC(C)C1 (configuration not stated)	0	0	0	0	0	-	-
CCCNc1nc(-c2ccccc2)c(C(=O)OCC)cc1C#N	0	0	0	50.4	0	0	0
O=C(Cc1ccccc1)NC1(Cc2ccc(O)cc2)CCCCC1	0	0	0	56.6	0	47.3	0
CC1CCc2nc3sc4c(c3c(N)c2C1)CCCC4 (configuration not stated)	0	0	0	0	0	-	-
COc1ccc(C(C)=O)cc1COc1ccc(Cl)cc1Cl	0	0	0	49.7	0	56.5	0
CN(C)S(=O)(=O)c1ccc(C(=O)Nc2cc(S(=O)(=O)Nc3ccccc3Cl)ccc2N2CCCCC2)cc1	0	0	0	0	0	-	-
O=C(Nc1ccc(S(=O)(=O)Nc2nccs2)cc1)c1cccc(N2C(=O)c3ccccc3C2=O)c1	0	0	0	0	0	0	0
SMILES	MEKK2wt PB1 HTS	MEKK2mut PB1 HTS	MEKK3 PB1 HTS	Beta2AR agonist	GRK2 aptamer HTS	Beta2AR ag CP1	B2AR FAP counter
COc1ccc(NS(=O)(=O)c2ccc(F)c(Cl)c2)cn1	0	0	0	0	0	-	-
CCOC(=O)Cc1csc(NC(=O)c2cccc(OC)c2)n1	0	0	0	0	0	-	-
CC1(C)CC(=O)N(c2ccc(Cl)cc2Cl)C(=O)C1	0	0	0	0	0	-	-
Cc1cc(C)nc(NS(=O)(=O)c2ccc(NC(=O)COc3ccccc3)cc2)n1	0	0	0	118.0	0	0	0
CCn1cc(CN2CCCC(C(=O)Nc3ccc(-c4nc5ccccc5[nH]4)cc3)C2)c(C)n1 (configuration not stated)	0	0	0	0	0	-	-
CCNc1nc(OC)nc(SCC(=O)Nc2ccccc2)n1	0	0	0	0	0	-	-
O=C(Nc1ccc(F)cc1)c1cccc(N2C(=O)c3ccccc3C2=O)c1	0	0	0	0	0	0	0
CCN(CC(=O)Nc1ccc2c(c1)OCCO2)C(=O)CC(NC(C)=O)c1ccccc1 (configuration not stated)	-	-	-	0	0	-	-
CC(C)CCNC(=O)C(=O)NCCC1=CCCCC1	0	0	0	0	0	-	-
O=C(NCCCN1CCN(CCCNC(=O)c2ccccc2F)CC1)c1ccccc1F	0	0	0	0	0	0	0
Cc1ccc(S(=O)(=O)N2CCN(C(=O)CN3C(=O)c4ccc([N+](=O)[O-])cc4C3=O)CC2)c(C)c1	-	-	-	0	0	-	-
COc1ccc2[nH]c(=O)c(CN(Cc3ccccc3)C(=S)NCC3CCCO3)cc2c1 (configuration not stated)	0	0	0	0	0	-	-
CCOc1cc(CNc2ccc3c(c2)OCCO3)cc(Br)c1OC	0	0	0	45.8	0	0	0
CC(=O)N1c2ccccc2C(C)(c2ccccc2)CC1(C)C (configuration not stated)	0	0	0	54.3	0	44.6	0
COc1cccc(C(=O)NCCn2ccc3ccccc32)c1	0	0	0	0	0	-	-
CNc1nc(-c2c(C)[nH]c3ccc(OC)cc23)cs1	0	0	0	59.7	0	0	0
Cc1ccc(S(=O)(=O)NCC(=O)OCC(=O)NCc2ccco2)cc1	-	-	-	0	0	-	-
Cc1ccc(NC(=O)CCNC(=O)c2ccc(Br)cc2)nc1	0	0	0	0	0	-	-
COc1ccc(C(=O)NCCCN2CCN(CCCNC(=O)c3ccc(OC)c(OC)c3)CC2)cc1OC	-	-	-	0	-	0	0
O=C(NCCCN1CCN(CCCNC(=O)c2ccc3c(c2)OCO3)CC1)c1ccc2c(c1)OCO2	0	0	0	0	0	0	0
CC(CCc1ccc(O)cc1)NCCc1ccc(O)c(O)c1 (configuration not stated)	0	0	0	0	0	0	0
Cc1ccc(NC(=O)C(c2ccccc2)c2ccccc2)c(O)c1	0	0	0	47.7	0	0	0
O=[N+]([O-])c1cnc(Sc2ccncn2)s1	0	0	0	91.8	0	15.8	0
CCN1C(=O)[C@H]2[C@@H](c3ccc(-c4ccc(F)cc4)c(OC)c3)N[C@@](Cc3ccccc3)(C(=O)OC)[C@H]2C1=O	-	-	-	0	0	-	-
CCOC(=O)/C=C1\SCC(=O)N1CC(=O)NCCc1ccc(F)cc1	0	0	0	0	0	-	-
COCCN(C(=O)COC(=O)CCCOc1ccccc1)c1c(N)n(Cc2ccccc2)c(=O)[nH]c1=O	-	-	-	0	0	-	-
